Measurements taken from PMC9911399, “Two distinct binding modes provide the RNA-binding protein RbFox with extraordinary sequence specificity”.
Substitutions are numbered along the chain they refer to; changes in the protein carry UniProt numbers. Whole data set: some 16,000 sequences, median “ka relative to ugcaugu” near 0.0091, cut for the highest 2% near 0.032. The sample as a whole holds a higher share of the highest values than the screen did.

T1: RBFOX1 RRM (Homo sapiens, UniProt Q9NWB1 109-208)
T1 sequence: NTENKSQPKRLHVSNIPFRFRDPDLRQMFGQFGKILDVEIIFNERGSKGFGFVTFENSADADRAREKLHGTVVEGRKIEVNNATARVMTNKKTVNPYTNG

B1: GUCUUAG (DNA:RNA)
RNA: GGGAGACCGGAAUUCAGAUUGUCCGUCUUAGUUAAAUCCCGUCGUAGCCACCA
DNA 1: CAATCTGAATTCCGGTCTCCC
DNA 2: TGGTGGCTACGACGGGATT
B2: UGCAUAA (DNA:RNA)
RNA: B1 RNA with G25U, U26G, U28A, G31A
DNA 1: CAATCTGAATTCCGGTCTCCC
DNA 2: TGGTGGCTACGACGGGATT
B3: UGCGUGG (DNA:RNA)
RNA: B1 RNA with G25U, U26G, U28G, A30G
DNA 1: CAATCTGAATTCCGGTCTCCC
DNA 2: TGGTGGCTACGACGGGATT
B4: UGCAGAA (DNA:RNA)
RNA: B1 RNA with G25U, U26G, U28A, U29G, G31A
DNA 1: CAATCTGAATTCCGGTCTCCC
DNA 2: TGGTGGCTACGACGGGATT
B5: UGCAUGA (DNA:RNA)
RNA: B1 RNA with G25U, U26G, U28A, A30G, G31A
DNA 1: CAATCTGAATTCCGGTCTCCC
DNA 2: TGGTGGCTACGACGGGATT
B6: AGAUGCA (DNA:RNA)
RNA: B1 RNA with G25A, U26G, C27A, U29G, A30C, G31A
DNA 1: CAATCTGAATTCCGGTCTCCC
DNA 2: TGGTGGCTACGACGGGATT
B7: UUCAUGC (DNA:RNA)
RNA: B1 RNA with G25U, U28A, A30G, G31C
DNA 1: CAATCTGAATTCCGGTCTCCC
DNA 2: TGGTGGCTACGACGGGATT
B8: UGAUUCA (DNA:RNA)
RNA: B1 RNA with G25U, U26G, C27A, A30C, G31A
DNA 1: CAATCTGAATTCCGGTCTCCC
DNA 2: TGGTGGCTACGACGGGATT
B9: UGCAUGC (DNA:RNA)
RNA: B1 RNA with G25U, U26G, U28A, A30G, G31C
DNA 1: CAATCTGAATTCCGGTCTCCC
DNA 2: TGGTGGCTACGACGGGATT
B10: GUCCUGC (DNA:RNA)
RNA: B1 RNA with U28C, A30G, G31C
DNA 1: CAATCTGAATTCCGGTCTCCC
DNA 2: TGGTGGCTACGACGGGATT
B11: UGCAUGG (DNA:RNA)
RNA: B1 RNA with G25U, U26G, U28A, A30G
DNA 1: CAATCTGAATTCCGGTCTCCC
DNA 2: TGGTGGCTACGACGGGATT
B12: UUCAUGG (DNA:RNA)
RNA: B1 RNA with G25U, U28A, A30G
DNA 1: CAATCTGAATTCCGGTCTCCC
DNA 2: TGGTGGCTACGACGGGATT
B13: UGAUGCA (DNA:RNA)
RNA: B1 RNA with G25U, U26G, C27A, U29G, A30C, G31A
DNA 1: CAATCTGAATTCCGGTCTCCC
DNA 2: TGGTGGCTACGACGGGATT
B14: UGCGAUA (DNA:RNA)
RNA: B1 RNA with G25U, U26G, U28G, U29A, A30U, G31A
DNA 1: CAATCTGAATTCCGGTCTCCC
DNA 2: TGGTGGCTACGACGGGATT
B15: UUGAGCA (DNA:RNA)
RNA: B1 RNA with G25U, C27G, U28A, U29G, A30C, G31A
DNA 1: CAATCTGAATTCCGGTCTCCC
DNA 2: TGGTGGCTACGACGGGATT
B16: CUUUUUG (DNA:RNA)
RNA: B1 RNA with G25C, C27U, A30U
DNA 1: CAATCTGAATTCCGGTCTCCC
DNA 2: TGGTGGCTACGACGGGATT
B17: UCAACCU (DNA:RNA)
RNA: GGGAGACCGGAAUUCAGAUUGUCCUCAACCUUUAAAUCCCGUCGUAGCCACCA
DNA 1: CAATCTGAATTCCGGTCTCCC
DNA 2: TGGTGGCTACGACGGGATT
B18: UACCUGU (DNA:RNA)
RNA: B1 RNA with G25U, U26A, U28C, A30G, G31U
DNA 1: CAATCTGAATTCCGGTCTCCC
DNA 2: TGGTGGCTACGACGGGATT
B19: AGGGCGU (DNA:RNA)
RNA: B17 RNA with U25A, C26G, A27G, A28G, C30G
DNA 1: CAATCTGAATTCCGGTCTCCC
DNA 2: TGGTGGCTACGACGGGATT
B20: GUUUUGU (DNA:RNA)
RNA: B1 RNA with C27U, A30G, G31U
DNA 1: CAATCTGAATTCCGGTCTCCC
DNA 2: TGGTGGCTACGACGGGATT
B21: AAUCCAC (DNA:RNA)
RNA: B1 RNA with G25A, U26A, C27U, U28C, U29C, G31C
DNA 1: CAATCTGAATTCCGGTCTCCC
DNA 2: TGGTGGCTACGACGGGATT
B22: CGGUGCA (DNA:RNA)
RNA: B1 RNA with G25C, U26G, C27G, U29G, A30C, G31A
DNA 1: CAATCTGAATTCCGGTCTCCC
DNA 2: TGGTGGCTACGACGGGATT
B23: CUGUGCA (DNA:RNA)
RNA: B1 RNA with G25C, C27G, U29G, A30C, G31A
DNA 1: CAATCTGAATTCCGGTCTCCC
DNA 2: TGGTGGCTACGACGGGATT
B24: UGGUGCA (DNA:RNA)
RNA: B17 RNA with C26G, A27G, A28U, C29G, U31A
DNA 1: CAATCTGAATTCCGGTCTCCC
DNA 2: TGGTGGCTACGACGGGATT
B25: UCCUGCA (DNA:RNA)
RNA: B17 RNA with A27C, A28U, C29G, U31A
DNA 1: CAATCTGAATTCCGGTCTCCC
DNA 2: TGGTGGCTACGACGGGATT
B26: UGCAUUA (DNA:RNA)
RNA: B1 RNA with G25U, U26G, U28A, A30U, G31A
DNA 1: CAATCTGAATTCCGGTCTCCC
DNA 2: TGGTGGCTACGACGGGATT
B27: UGCAUUG (DNA:RNA)
RNA: B1 RNA with G25U, U26G, U28A, A30U
DNA 1: CAATCTGAATTCCGGTCTCCC
DNA 2: TGGTGGCTACGACGGGATT
B28: GGGUGCA (DNA:RNA)
RNA: B1 RNA with U26G, C27G, U29G, A30C, G31A
DNA 1: CAATCTGAATTCCGGTCTCCC
DNA 2: TGGTGGCTACGACGGGATT
B29: UGCAGCA (DNA:RNA)
RNA: B17 RNA with C26G, A27C, C29G, U31A
DNA 1: CAATCTGAATTCCGGTCTCCC
DNA 2: TGGTGGCTACGACGGGATT
B30: CCGUGCA (DNA:RNA)
RNA: B17 RNA with U25C, A27G, A28U, C29G, U31A
DNA 1: CAATCTGAATTCCGGTCTCCC
DNA 2: TGGTGGCTACGACGGGATT
B31: UGCUGCA (DNA:RNA)
RNA: B1 RNA with G25U, U26G, U29G, A30C, G31A
DNA 1: CAATCTGAATTCCGGTCTCCC
DNA 2: TGGTGGCTACGACGGGATT
B32: GGUGCAU (DNA:RNA)
RNA: B1 RNA with U26G, C27U, U28G, U29C, G31U
DNA 1: CAATCTGAATTCCGGTCTCCC
DNA 2: TGGTGGCTACGACGGGATT
B33: UGCAUUC (DNA:RNA)
RNA: B1 RNA with G25U, U26G, U28A, A30U, G31C
DNA 1: CAATCTGAATTCCGGTCTCCC
DNA 2: TGGTGGCTACGACGGGATT

biological target: T1, RBFOX1 RRM; assay: EMSA; HiTS-Eq, 1 nM pool, 10 min; buffer printed only for the single-RNA assays: 10 mM Tris pH 7.5, 150 mM NaCl, 3.4 mM EDTA, 0.001% NP-40, 30 C; settings: tags: His6 N-terminal (pET28a); label: 5' 32P
Method in brief: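 Purified RbFox RRM (wild type or mutant) was equilibrated for 10 min in 50 µL with 1 nM of a 5′-radiolabelled pool of RNA with 7 randomized nucleotides, its flanks annealed to DNA oligonucleotides, across increasing protein concentrations. Free RNA was separated by 8% native PAGE, excised, reverse-transcribed, PCR-barcoded and sequenced on an Illumina HiSeq 2500. Relative association constants came from read-count changes of each variant against the control reaction, normalised to the cognate motif.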

Row | Binder | binding signal
1 | B1 | 0.0121 KA relative to UGCAUGU
2 | B2 | 0.00891 KA relative to UGCAUGU
3 | B3 | 0.0211 KA relative to UGCAUGU
4 | B4 | 0.0113 KA relative to UGCAUGU
5 | B5 | 0.913 KA relative to UGCAUGU
6 | B6 | 0.0164 KA relative to UGCAUGU
7 | B7 | 0.0106 KA relative to UGCAUGU
8 | B8 | 0.0154 KA relative to UGCAUGU
9 | B9 | 1.02 KA relative to UGCAUGU
10 | B10 | 0.0203 KA relative to UGCAUGU
11 | B11 | 0.965 KA relative to UGCAUGU
12 | B12 | 0.00704 KA relative to UGCAUGU
13 | B13 | 0.0332 KA relative to UGCAUGU
14 | B14 | 0.017 KA relative to UGCAUGU
15 | B15 | 0.0174 KA relative to UGCAUGU
16 | B16 | 0.0263 KA relative to UGCAUGU
17 | B17 | 0.00233 KA relative to UGCAUGU

Row | Binder | binding signal
18 | B18 | 0.0129 KA relative to UGCAUGU
19 | B19 | 0.0222 KA relative to UGCAUGU
20 | B20 | 0.0195 KA relative to UGCAUGU
21 | B21 | 0.000933 KA relative to UGCAUGU
22 | B22 | 0.0194 KA relative to UGCAUGU
23 | B23 | 0.0239 KA relative to UGCAUGU
24 | B24 | 0.0327 KA relative to UGCAUGU
25 | B25 | 0.0135 KA relative to UGCAUGU
26 | B26 | 0.0146 KA relative to UGCAUGU
27 | B27 | 0.0355 KA relative to UGCAUGU
28 | B28 | 0.0415 KA relative to UGCAUGU
29 | B29 | 0.0136 KA relative to UGCAUGU
30 | B30 | 0.017 KA relative to UGCAUGU
31 | B31 | 0.0343 KA relative to UGCAUGU
32 | B32 | 0.0241 KA relative to UGCAUGU
33 | B33 | 0.0105 KA relative to UGCAUGU
